Assay results from PubChem BioAssay AID1159580 (chemical genetic matrix, 2015).
About 2,000 (36%) of roughly 5,500 compounds were called active. Another 18% or so got no clear call; they are omitted. No stated cut-off is given here; in the data, active means normalized growth mostly below about 0.91 (no sharp cut-off); inconclusive means no clear call, values can overlap the other calls; inactive means mostly above about 0.92. Some of the results follow.

Experiment: chemical genetic growth profiling, strain panel (AID 1159580);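 further: tested at 20 µM; growth read once vehicle control cultures reached saturation at 30 °C; 1 = growth at the plate median or of vehicle wells; lower values mean less growth of the strain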
Conditions: growth OD

Measured: normalized growth

c1ccc(N=Nc2ccccc2)cc1
inactive: S. cerevisiae deletion strains, locus YJR066W, strain TOR1, active compounds read low 0.95 | S. cerevisiae deletion strains, locus YJR075W, strain HOC1, active compounds read low 0.98 | S. cerevisiae deletion strains, locus YKL009W, strain mrt4, active compounds read low 1 | S. cerevisiae deletion strains, locus YKL068W, active compounds read low 1.02 | S. cerevisiae deletion strains, locus YKL085W, strain MDH1 (second series), active compounds read low 1.01 | S. cerevisiae deletion strains, locus YKL085W, strain MDH1, active compounds read low 1.01 | S. cerevisiae deletion strains, locus YKL160W, strain elf1, active compounds read low 0.996 | S. cerevisiae deletion strains, locus YKL190W, strain CNB1, active compounds read low 0.993 | S. cerevisiae deletion strains, locus YKR001C, strain vps1, active compounds read low 0.979 | S. cerevisiae deletion strains, locus YKR026C, strain gcn3, active compounds read low 0.982 | S. cerevisiae deletion strains, locus YKR091W, strain srl3, active compounds read low 0.987 | S. cerevisiae deletion strains, locus YLL001W, strain dnm1, active compounds read low 0.977 | S. cerevisiae deletion strains, locus YLL026W, active compounds read low 0.986 | S. cerevisiae deletion strains, locus YLL041C, strain sdh2, active compounds read low 0.989 | S. cerevisiae deletion strains, locus YLR027C, strain aat2, active compounds read low 0.983 | S. cerevisiae deletion strains, locus YLR039C, strain RIC1, active compounds read low 0.878 | S. cerevisiae deletion strains, locus YLR058C, strain SHM2, active compounds read low 0.992 | S. cerevisiae deletion strains, locus YLR102C, strain apc9, active compounds read low 1.03 | S. cerevisiae deletion strains, locus YLR113W, strain HOG1, active compounds read low 0.978 | S. cerevisiae deletion strains, locus YLR221C, strain rsa3, active compounds read low 0.984 | S. cerevisiae deletion strains, locus YLR258W, strain gsy2, active compounds read low 0.974 | S. cerevisiae deletion strains, locus YLR262C, strain YPT6 (second series), active compounds read low 0.921 | S. cerevisiae deletion strains, locus YLR262C, strain YPT6, active compounds read low 0.887 | S. cerevisiae deletion strains, locus YLR268W, strain sec22, active compounds read low 0.988 | S. cerevisiae deletion strains, locus YLR320W, strain mms22, active compounds read low 0.993 | S. cerevisiae deletion strains, locus YLR330W, strain CHS5, active compounds read low 1.01 | S. cerevisiae deletion strains, locus YLR342W, strain FKS1 (second series), active compounds read low 0.966 | S. cerevisiae deletion strains, locus YLR342W, strain FKS1, active compounds read low 0.994 | S. cerevisiae deletion strains, locus YLR357W, strain rsc2, active compounds read low 0.97 | S. cerevisiae deletion strains, locus YLR370C, strain arc18, active compounds read low 0.996 | S. cerevisiae deletion strains, locus YLR371W, strain rom2, active compounds read low 1.02 | S. cerevisiae deletion strains, locus YLR384C, strain iki3, active compounds read low 0.973 | S. cerevisiae deletion strains, locus YLR418C, strain cdc73, active compounds read low 1 | S. cerevisiae deletion strains, locus YML016C, strain PPZ1, active compounds read low 1.01 | S. cerevisiae deletion strains, locus YML032C, strain rad52, active compounds read low 1.01 | S. cerevisiae deletion strains, locus YML120C, strain ndi1, active compounds read low 0.976 | S. cerevisiae deletion strains, locus YML124C, strain tub3, active compounds read low 1.03 | S. cerevisiae deletion strains, locus YMR058W, strain fet3, active compounds read low 0.99 | S. cerevisiae deletion strains, locus YMR078C, strain ctf18, active compounds read low 1.01 | S. cerevisiae deletion strains, locus YMR125W, strain sto1, active compounds read low 0.978 | S. cerevisiae deletion strains, locus YMR129W, active compounds read low 0.991 | S. cerevisiae deletion strains, locus YMR205C, strain PFK2, active compounds read low 0.952 | S. cerevisiae deletion strains, locus YMR223W, strain ubp8, active compounds read low 1 | S. cerevisiae deletion strains, locus YMR231W, strain pep5, active compounds read low 0.991 | S. cerevisiae deletion strains, locus YMR263W, strain SAP30, active compounds read low 0.972 | S. cerevisiae deletion strains, locus YMR307W, strain GAS1, active compounds read low 0.945 | S. cerevisiae deletion strains, locus YNL067W, strain RPL9B, active compounds read low 0.975 | S. cerevisiae deletion strains, locus YNL071W, strain lat1, active compounds read low 1 | S. cerevisiae deletion strains, locus YNL183C, strain NPR1, active compounds read low 0.904 | S. cerevisiae deletion strains, locus YNL209W, strain ssb2, active compounds read low 0.991 | S. cerevisiae deletion strains, locus YNL233W, strain BNI4, active compounds read low 0.971 | S. cerevisiae deletion strains, locus YNL248C, strain rpa49, active compounds read low 0.993 | S. cerevisiae deletion strains, locus YNL250W, strain rad50, active compounds read low 1.03 | S. cerevisiae deletion strains, locus YNL271C, strain bni1, active compounds read low 1.03 | S. cerevisiae deletion strains, locus YNL298W, strain CLA4, active compounds read low 1 | S. cerevisiae deletion strains, locus YNL307C, strain MCK1, active compounds read low 1 | S. cerevisiae deletion strains, locus YNL322C, strain KRE1 (second series), active compounds read low 0.974 | S. cerevisiae deletion strains, locus YNR049C, strain mso1, active compounds read low 0.994 | S. cerevisiae deletion strains, locus YNR052C, strain pop2, active compounds read low 1.03 | S. cerevisiae deletion strains, locus YOL006C, strain TOP1, active compounds read low 0.974 | S. cerevisiae deletion strains, locus YOL012C, strain htz1 0.782 | S. cerevisiae deletion strains, locus YOL147C, strain pex11, active compounds read low 1.02 | S. cerevisiae deletion strains, locus YOR001W, strain rrp6, active compounds read low 0.991 | S. cerevisiae deletion strains, locus YOR061W, strain CKA2, active compounds read low 1 | S. cerevisiae deletion strains, locus YOR069W, strain VPS5, active compounds read low 1 | S. cerevisiae deletion strains, locus YOR070C, strain gyp1, active compounds read low 0.985 | S. cerevisiae deletion strains, locus YOR080W, strain dia2, active compounds read low 0.974 | S. cerevisiae deletion strains, locus YOR083W, strain WHI5, active compounds read low 0.989 | S. cerevisiae deletion strains, locus YOR106W, strain vam3, active compounds read low 0.987 | S. cerevisiae deletion strains, locus YOR136W, strain idh2, active compounds read low 1.02 | S. cerevisiae deletion strains, locus YOR144C, strain elg1, active compounds read low 1.02 | S. cerevisiae deletion strains, locus YOR184W, strain ser1, active compounds read low 0.912 | S. cerevisiae deletion strains, locus YOR231W, strain MKK1, active compounds read low 0.944 | S. cerevisiae deletion strains, locus YOR265W, strain rbl2, active compounds read low 0.985 | S. cerevisiae deletion strains, locus YOR270C, strain vph1, active compounds read low 1.11 | S. cerevisiae deletion strains, locus YOR290C, strain snf2, active compounds read low 0.998 | S. cerevisiae deletion strains, locus YOR316C, strain cot1, active compounds read low 1.03 | S. cerevisiae deletion strains, locus YPL051W, strain arl3, active compounds read low 0.987 | S. cerevisiae deletion strains, locus YPL055C, strain LGE1, active compounds read low 0.995 | S. cerevisiae deletion strains, locus YPL078C, strain atp4, active compounds read low 0.979 | S. cerevisiae deletion strains, locus YPL106C, strain sse1, active compounds read low 0.98 | S. cerevisiae deletion strains, locus YPL240C, strain hsp82, active compounds read low 0.986 | S. cerevisiae deletion strains, locus YPL256C, strain CLN2, active compounds read low 0.953 | S. cerevisiae deletion strains, locus YPR119W, strain clb2, active compounds read low 1.03 | S. cerevisiae deletion strains, locus YPR141C, strain kar3, active compounds read low 1.03 | S. cerevisiae deletion strains, locus YPR163C, strain tif3, active compounds read low 1.04 | S. cerevisiae deletion strains, locus YPR167C, strain met16, active compounds read low 1.02 | S. cerevisiae deletion strains, strain wtn01, active compounds read low 1.04 | S. cerevisiae strains, strain wild type, active compounds read low 1
